Screens: PubChem BioAssay, National Center for Advancing Translational Sciences (NCATS)
The entries come from a sample that favours hits as a whole.
p53null 39C kill = p53 null cell cytotoxicity, nonpermissive temperature | 0.97% of 55,000 active | Potency, µM (doses to about 46.1 µM), for inactives: at the highest dose activity, negative = cell killing, most hits filed as cytotoxic | H1299 p53-null (neo) cells, 39C, ATPlite viability, 24 h;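 further: 0% = DMSO only and -100% = full killing by 100 µM tamoxifen; nearly all actives have a fitted effect of over 50% in size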
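H1299 lung cancer cells, p53-null (H1299-neo) or expressing p53 A138V (H1299-p53A138V), were plated overnight at 37C, then exposed to compounds at up to 46 uM for 24 hr at 39C. Viability was read by ATP-based luminescence.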
FH mod = Identification of activators of human fumarate hydratase by quantitative high-throughput screening | Fumarate hydratase, mitochondrial (Homo sapiens), P07954 | FH coupled MDH/diaphorase resazurin fluorescence, 15 min | Potency, µM (top dose mostly 79.9 µM), for inactives: at the top dose activity change, negative = inhibition, hits mostly inhibitors | 0.22% of 54,000 active | AID 1347055, 2019; further: on the % scale 0 is the no-effect control and ±100 the full control effect; the screen sought activators but most active calls are inhibition curves; nearly all actives have a fitted effect of over 45% in size
Target sequence (P07954 whole entry, looked up): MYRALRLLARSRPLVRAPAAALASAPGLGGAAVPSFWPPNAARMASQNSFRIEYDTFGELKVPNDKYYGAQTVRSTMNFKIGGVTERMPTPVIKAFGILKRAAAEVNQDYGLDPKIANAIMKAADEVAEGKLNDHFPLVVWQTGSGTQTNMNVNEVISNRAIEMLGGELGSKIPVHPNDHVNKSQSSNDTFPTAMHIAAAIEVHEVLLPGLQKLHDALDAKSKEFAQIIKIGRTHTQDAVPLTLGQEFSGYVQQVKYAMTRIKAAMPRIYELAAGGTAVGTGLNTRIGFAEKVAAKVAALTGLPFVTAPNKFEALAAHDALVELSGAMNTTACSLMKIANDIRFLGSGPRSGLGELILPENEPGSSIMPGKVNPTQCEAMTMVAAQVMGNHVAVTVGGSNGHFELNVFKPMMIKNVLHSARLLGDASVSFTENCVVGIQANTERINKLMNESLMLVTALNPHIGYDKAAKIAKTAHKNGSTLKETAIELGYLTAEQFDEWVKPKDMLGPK
NTMT1 inh = blocks human N-terminal methyltransferase 1 activity. NTMT1 MTase-Glo SAH luminescence, purified enzyme. Potency, µM (top dose mostly 114 µM), for inactives: at the highest dose activity change, negative = inhibition, hits mostly inhibitors. 2.5% of 59,000 active;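 further: plate controls were DMSO vehicle for no effect and no enzyme for full effect; nearly all actives have a fitted effect of over 65% in size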
GALC G270D up = galactocerebrosidase G270D activity enhancement, cell-based | P54803 | 145M-Twi-hGALC-G270D cells (Twitcher mouse brain line with human GALC G270D), HMU-beta-Gal fluorescence, 48 h | 0.1% of 45,000 active | Potency, µM (doses to about 57.5 µM), usual class: activators; further: 0% is about no effect; nearly all actives have a fitted effect of over 65% in size
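Mutant human GALC (G270D), stably expressed in a Twitcher mouse brain cell line lacking endogenous GALC, is measured in live-treated cells via 6-hexadecanoylamino-4-methylumbelliferyl-β-galactoside hydrolysis (0.1 mM final, pH 5.2) with fluorescent detection.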
p53null 32C tox = p53 null cell cytotoxicity, permissive temperature. H1299-neo p53 null cells, ATP luminescence, 24 h, 32C. Potency, µM (top dose mostly 46.1 µM), inactives show at the top dose activity change, negative = cytotoxicity, usual class: cytotoxic. 0.62% of 55,000 active;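 further: 0% = DMSO only and -100% = full killing by 100 µM tamoxifen; nearly all actives have a fitted effect of over 55% in size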
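H1299-neo (p53 null) cells, 600/well, treated 24 h at 32C with compound up to 46 uM; ATPlite luminescence viability, normalized to DMSO and 100 uM tamoxifen; AC50 by Hill fit.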
Numbers without * were called inactive; i = inactive; ? = inconclusive; · = no result given; ! = repeats disagree; [ ] = dose if it differs, or a comment. The call rests on the fitted dose curve; in most records, active means well fitted curve in the direction sought with a large enough effect; inconclusive means small, poorly fitted or top-dose-only effect, or another doubt; inactive means no such curve, though single readings can be large; an effect the other way counts as inactive or inconclusive. Potency means the concentration at half of the fitted maximal effect.

SMILES	p53null 39C kill	FH mod	NTMT1 inh	GALC G270D up	p53null 32C tox
COc1ccc(/C=C/C(=O)Nc2sc(C)c(C)c2C(=O)O)cc1	0.79µM*	-29%	?	i	3.2µM*
COc1ccc(S(=O)(=O)Nc2cccc(-c3ccc(N4CCCC4)nn3)c2)cc1OC	-10%	·	·	·	11%
COc1cc(-c2nc3ccc(C)cn3c2Nc2ccc(Cl)cc2)ccc1O	20µM*	?	?	i	10%
Cc1ccc(OCCSc2nc(-c3ccccc3C)nc3cc(=O)[nH]n23)cc1Cl	25µM*	?	-26%	i	-7%
Nc1ncnc2n[nH]c(Nc3ccc(F)cc3)c12	·	7%	50µM*!	·	·
C#Cc1cccc(Nc2ncnc3cc(OCCOC)c(OCCO)cc23)c1	·	3%[53.3 µM]	35µM*	·	·
COc1cc(-c2nc3ccc(Cl)cn3c2Nc2ccc3c(c2)OCO3)ccc1O	30%	?	?	i	54%
O=C(Nc1ccn[nH]1)c1c(F)cccc1F	·	3%	18%[57.5 µM]	·	·
CN(CCOc1ccc(-c2ccc3c(c2)OCO3)cc1C(C)(C)C)CC(=O)O	·	·	-6%	·	·
CN1CCN(c2nc3c(S(=O)(=O)c4ccc(Cl)cc4)nnn3c3ccsc23)CC1	-5%	-9%	79µM*	i	-4%
CC(NCc1ccc(OCc2cccc(F)c2)cc1)C(N)=O (configuration not stated)	·	4%	0%[57.5 µM]	·	·
O=C(CSc1nc(=O)n(CCN2CCOCC2)c2c1CCC2)Nc1cccc(Cl)c1	28%	-8%	-4%	i	-1%
Nc1ncnc2c1c(-c1ccc(Oc3ccccc3)cc1)nn2[C@@H]1CCCNC1	·	3%	-1%[57.5 µM]	·	·
N#CC1=C2SCN(C3CCCCC3)CN2C(=O)CC1c1c(F)cccc1Cl (configuration not stated)	10%	-15%	32µM*	i	3%
O=C(Nc1ccc(Cl)c(Cl)c1)N1CCN(c2ccncc2)CC1	·	·	-4%	·	·
C=CCn1c(C)cc(C(=O)COC(=O)[C@@H](NC(=O)c2ccccc2Cl)C(C)C)c1C	·	·	·	·	11µM*
Cc1ccccc1C(=O)Oc1c(Sc2ccccc2)c(C)nn1C(C)(C)C	6%	-18%	?	i	0%
N#C/C(=C\c1ccc(O)c(O)c1)C(=O)NCCc1ccccc1	·	32µM*	·	·	·
CCC(C(=O)Nc1c(C)cc(C)cc1C)n1c(=O)c(-c2ccccc2NC(C)=O)nc2ccccc21 (configuration not stated)	21%	-8%	89µM*	i	-2%
Oc1ccc(C2CNCc3sccc32)cc1O (configuration not stated)	·	8.9µM*	·	·	·
CCOc1cc2ncc(C#N)c(Nc3ccc(OCc4ccccn4)c(Cl)c3)c2cc1NC(=O)/C=C/CN(C)C	·	2%[53.3 µM]	?	·	·
COC(=O)c1ccc([C@H]2c3[nH]c4ccccc4c3C[C@H](C(=O)OC)N2C(=O)CCl)cc1	·	·	18%	·	·
CCOc1ccc(CN2CCc3nc(N4CCN(c5ncccn5)CC4)ncc3C2)cc1OC	-10%	-4%	-2%	i	9%
NS(=O)(=O)OC[C@@H]1C[C@@H](n2ccc3c(N[C@H]4CCc5ccccc54)ncnc32)C[C@@H]1O	·	1%	40µM*!	·	·
Cn1cncc1C(N)(c1ccc(Cl)cc1)c1ccc2c(c1)c(-c1cccc(Cl)c1)cc(=O)n2C (configuration not stated)	·	-3%	?	·	·
SMILES	p53null 39C kill	FH mod	NTMT1 inh	GALC G270D up	p53null 32C tox
CC(C)(C)C(=O)Nc1ccc(-c2nc3ccc(NC(=O)C(C)(C)C)cc3[nH]2)cc1	4µM*	-4%	10%	i	13µM*
COc1ccc(OC)c(-c2cc(C(=O)Nc3cnn(Cc4ccc(Cl)cc4Cl)c3)no2)c1	10µM*	·	·	·	?
CC(=O)Nc1sc2c(c1-c1ccc(N(C)C)cc1)CCNC2	·	·	14µM*	·	·
NC(=O)c1cccc2[nH]c(-c3ccc(C4CCCN4)cc3F)nc12 (configuration not stated)	·	1%	-3%[57.5 µM]	·	·
COc1c(C)c(OCC=C(C)C)cc2c1COC2=O	·	-4%	-7%[57.5 µM]	·	·
CCS(=O)(=O)N1CCc2cc(C(=O)NCCc3ccccc3)ccc21	2%	-10%	89µM*	i	-13%
CC(C)(C)OC(=O)c1ncn2c1C(C)(C)Nc1ccccc1-2	·	2%	4%[57.5 µM]	·	·
O=C(O)Cc1cccc(OCCCN(Cc2cccc(C(F)(F)F)c2Cl)CC(c2ccccc2)c2ccccc2)c1	·	-19%[53.3 µM]	40µM*	·	·
CCOc1ccc(CCNC(=O)c2ccc3c(c2)c(C)c(C)n3C)cc1	25%	16µM*	?	i	-1%
CCOc1ccc(Cn2c(CNS(=O)(=O)c3cccc(Cl)c3)nc3cccnc32)cc1	14%	-4%	13%	i	-3%
CC(=O)c1c(C)oc2c(Cl)cc(NS(=O)(=O)c3ccc(Cl)cc3)cc12	21%	-9%	10%	i	14%
COc1ccc(N2CCN(c3nc4ccccc4n4c(C)nnc34)CC2)cc1	6%	0%	79µM*	i	5%
C=C1CC2[C@@]3(C)C=CC(=O)C(C)(C)C3=C(O)C(=O)[C@@]2(C)C2(C(=O)OC)C(=O)C(C)OC(=O)[C@@]12C (some centres not stated)	·	-3%[53.3 µM]	3%[29.8 µM]	·	·
CC1CC(O)/C=C/C(O)C(O)CC(=O)Cc2c(Cl)c(O)cc(O)c2C(=O)O1 (configuration not stated)	·	-1%[53.3 µM]	1%[29.8 µM]	·	·
CC(Cc1ccc(O)c(O)c1)(NN)C(=O)O (configuration not stated)	·	-12%[53.3 µM]	14µM*!	·	·
FC(F)(F)c1ccccc1-c1nc(NCc2ccc(Cl)cc2)c2ccccc2n1	·	·	6%	·	·
O=C(Nc1ccc(Cl)c(Cl)c1)Nc1nnc(-c2cccnc2)s1	·	·	22µM*	·	·
Cc1c(Cl)cccc1NC(=S)N1CCN(c2ncccn2)CC1	26%	·	·	·	·
O=C(O)c1cc(-c2ccc(C(F)(F)F)cc2)nc2n[nH]c(-c3ccccc3)c12	16µM*	0%	0%	i	?
CNC1CCC(N(Cc2cccc(-c3ccncc3)c2)C(=O)c2sc3ccccc3c2Cl)CC1 (configuration not stated)	·	1%	35µM*!	·	·
CC1C2=CC(=O)OC2(O)CC2C1C(O)CC1C(C)(CO)CCCC21C (configuration not stated)	·	5%[53.3 µM]	8%[29.8 µM]	·	·
Cc1cc(Cl)ccc1NC(=S)N1CCN(Cc2ccccc2)CC1	14%[1.84 µM]	·	·	·	6%
CCS(=O)(=O)N1CCc2cc(C(=O)Nc3cccc(C)c3C)ccc21	6%	3%	-2%	i	4%
